Screening data from PubChem.
KB-V1 cytotox: KB-V1 MDR subline cytotoxicity | actives 3.4% (n = 400,000) | KB-V1 MDR cells viability, CellTiter-Glo, 72 h | AID 1347076 | Potency, µM (titrated, usually from 46.1 µM), most hits filed as cytotoxic; further: nearly all actives have a fitted effect of over 60% in size
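Cells of the MDR subline KB-V1 are plated, dosed with compound at multiple concentrations, and incubated 72 h at 37 degrees C; CellTiter-Glo is then added and luminescence read after 10 min.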
SW480 rereplic: induces DNA re-replication in SW480 colon adenocarcinoma cells. SW480 DNA re-replication, Hoechst DNA content imaging, 48 h. Potency, µM (titrated, usually from 46.1 µM), usual class: activators. actives 1.8% (n = 340,000). AID 624297; further: nearly all actives have a fitted effect of over 55% in size
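SW480 cells exposed to compounds for 48 hr at 37 C, 5% CO2, then Hoechst-stained 40 min. Nuclear DNA content imaged by fluorescence scanning (405 nm excitation, 500-530 nm emission); re-replication scored as increased high-intensity nuclei.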
HT1080 IDH1KD tx: toxicity to HT-1080 IDH1 knockdown cells (counter line); HT-1080 IDH1 knockdown viability, ATP luminescence, 48 h; Potency, µM (doses to about 46.1 µM), most hits filed as cytotoxic; actives 2% (n = 360,000)
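Viability of IDH1-knockdown HT-1080 fibrosarcoma cells was assessed by CellTiter-Glo after 48 h at 37 °C with titrated compound; concentration-effect curves were classified by fit quality and response size.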
HT1080-NT tox: kills 2HG-producing HT-1080-NT fibrosarcoma cells; HT-1080-NT fibrosarcoma viability, CellTiter-Glo ATP luminescence, 48 h; Potency, µM (highest dose often 46.1 µM), hits mostly cytotoxic; actives 1.6% (n = 360,000);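 further: NT is the 2HG producing partner of a matched IDH1 knockdown line; nearly all actives have a fitted effect of over 55% in size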
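Luminescent CellTiter-Glo readout after 48 hours of compound exposure at 37 degrees C defined viability of HT-1080-NT cells. Activity was normalized to DMSO wells and cell-free media wells; concentration-response curves were fitted and assigned curve classes.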
KB-3-1 cytotox: KB-3-1 parental cell cytotoxicity. KB-3-1 viability, CellTiter-Glo ATP luminescence, 72 h. Potency, µM (highest dose often 46.1 µM), hits mostly cytotoxic. actives 1.4% (n = 400,000). AID 1347075; further: nearly all actives have a fitted effect of over 60% in size
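Screening of KB-3-1 cells (DMEM, 10% FBS, phenol-red free) ran from lowest to highest compound concentration; after 72 h at 37 °C viability was read luminescently and curves fitted.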
MCF10A rerep: induces DNA re-replication in MCF 10a normal breast cells. Potency, µM (highest dose often 46.1 µM), hits mostly activators. MCF 10A DNA re-replication, Hoechst nuclear intensity, 48 h. AID 624296. actives 2.9% (n = 350,000); further: nearly all actives have a fitted effect of over 50% in size
Each line names hits and unclear results; the compound was inactive in the other large screens. A selection: hits, their analogues and other compounds. The true share with any hit is near 8%. The call rests on the fitted dose curve; in most records, active means well fitted curve in the direction sought with a large enough effect; inconclusive means small, poorly fitted or top-dose-only effect, or another doubt; inactive means no such curve, though single readings can be large; an effect the other way counts as inactive or inconclusive.

Cn1ncc(N=Cc2ccccc2)c1C(=O)Nc1cccc(Cl)c1	KB-V1 cytotox inconclusive, SW480 rereplic inconclusive, KB-3-1 cytotox inconclusive, MCF10A rerep 18µM
O=C(c1ccco1)N1CCN(C(=S)Nc2cccc([N+](=O)[O-])c2)CC1	SW480 rereplic inconclusive
O=C(NCC(c1cccs1)N1CCOCC1)c1cccc([N+](=O)[O-])c1 (stereo unspecified)	HT1080 IDH1KD tx inconclusive, HT1080-NT tox inconclusive
COc1ccc(/C=N\N=C2/SC(CC(=O)O)C(=O)N2c2ccc(O)cc2)cc1 (stereo unspecified)	MCF10A rerep 16.4µM
COc1ccc(O)c(/C=N/Nc2nc(C)cc(-c3ccccc3)n2)c1	KB-V1 cytotox inconclusive, HT1080 IDH1KD tx inconclusive, HT1080-NT tox inconclusive, MCF10A rerep inconclusive
OC(CN1CCN(Cc2ccccc2)CC1)Cn1c2ccccc2c2ccccc21 (stereo unspecified)	KB-V1 cytotox 23µM, HT1080 IDH1KD tx inconclusive, HT1080-NT tox inconclusive, KB-3-1 cytotox inconclusive, MCF10A rerep inconclusive (no result: SW480 rereplic)
COc1ccc(-n2c(=O)c3c4c(sc3n(CC(=O)NCc3ccco3)c2=O)CCC4)c(OC)c1	KB-V1 cytotox 16µM
C=CCSc1nnc2c(n1)OC(c1cccnc1)N(C(C)=O)c1ccccc1-2 (stereo unspecified)	none
C=CCn1c(=O)[nH]c2cc(C(=O)N3CCN(c4ccc(C(C)=O)cc4)CC3)ccc2c1=O	HT1080 IDH1KD tx inconclusive
O=c1oc2ccccc2cc1-c1csc(Nc2nc3ccc(F)cc3s2)n1	none (no result: KB-V1 cytotox, HT1080 IDH1KD tx, HT1080-NT tox, KB-3-1 cytotox)
Cc1cc(C)n(CC(O)CN(c2ccccc2)S(=O)(=O)c2ccccc2)n1 (stereo unspecified)	none
COc1cccc(-c2oc3c(c2C#CC2(N)CCCCC2)C(O)CCC3)c1 (stereo unspecified)	KB-V1 cytotox inconclusive, HT1080 IDH1KD tx inconclusive, HT1080-NT tox 16µM, KB-3-1 cytotox inconclusive (no result: SW480 rereplic, MCF10A rerep)
CC(C)(C)NC(=O)C(c1ccco1)N(C(=O)c1csnn1)c1ccccc1 (stereo unspecified)	KB-V1 cytotox 14.6µM
COCCNC(=O)c1cccc2c1-c1ccccc1C2=O	KB-V1 cytotox inconclusive
Oc1ccc(-c2csc(-c3c[nH]c4ccccc34)n2)c(O)c1	KB-V1 cytotox inconclusive, HT1080 IDH1KD tx inconclusive, HT1080-NT tox inconclusive, KB-3-1 cytotox 18.4µM, MCF10A rerep inconclusive
COc1ccc(-c2noc(-c3ccccc3C(=O)N3CCOCC3)n2)cc1	KB-V1 cytotox 9.2µM
O=C(/C=C/c1ccccc1[N+](=O)[O-])OCC(=O)c1ccccc1	none
Nc1c(S(=O)(=O)c2cccs2)c2nc3ccccc3nc2n1/N=C/c1cccc(O)c1	KB-V1 cytotox inconclusive, SW480 rereplic inconclusive, HT1080 IDH1KD tx 21µM, HT1080-NT tox inconclusive, KB-3-1 cytotox inconclusive, MCF10A rerep 6.5µM
COc1ccc2c(-c3ccccc3)cc3nnnn3c2c1	MCF10A rerep 2.59µM
COc1ccc(C)cc1N(CC(=O)NC1CCCC1)C(=O)CCC(=O)Nc1nc(C)cs1	KB-V1 cytotox inconclusive
C#CCOCCOCCOCCNc1nc(N2CCN(C(=O)CCCCCCCCCCNC(=O)[C@H]([C@@H](C)CC)n3cc(CCCCN=C(N)N)nn3)CC2)nc(N2CCN(C(=O)CCCCCCCCCCNC(=O)[C@@H]([C@H](C)O)n3cc(C)nn3)CC2)n1	KB-V1 cytotox inconclusive, HT1080 IDH1KD tx 26µM, HT1080-NT tox inconclusive, KB-3-1 cytotox inconclusive
Cc1nn(-c2ccccc2)c(Cl)c1/C=N/NC(=O)OC(C)(C)C	KB-V1 cytotox 13µM, MCF10A rerep inconclusive
CC(c1ccccc1)n1ccnc1CO (stereo unspecified)	none (no result: SW480 rereplic, MCF10A rerep)
Cc1ccc(Cn2ccsc2=NC(=O)CCl)cc1	KB-V1 cytotox inconclusive, HT1080 IDH1KD tx 11.6µM, HT1080-NT tox 1.03µM, KB-3-1 cytotox 20.6µM, MCF10A rerep inconclusive
O=C1/C(=C/c2ccccc2)Oc2cc(OC(=O)N3CCOCC3)ccc21	KB-V1 cytotox 20.6µM
CC(C)C1N=C(c2ccc3c(c2)OCO3)CC(c2ccccc2O)N1 (stereo unspecified)	KB-V1 cytotox inconclusive, SW480 rereplic inconclusive, HT1080 IDH1KD tx inconclusive, HT1080-NT tox inconclusive, KB-3-1 cytotox inconclusive, MCF10A rerep 21µM
Cc1cc(Cl)ccc1N=c1ssnc1Cl	HT1080 IDH1KD tx 23µM, HT1080-NT tox inconclusive, KB-3-1 cytotox inconclusive, MCF10A rerep inconclusive
Clc1ccc(-c2nnc(Sc3nc4ccccc4o3)c3ccccc23)cc1	HT1080 IDH1KD tx 11.2µM, HT1080-NT tox 11.2µM, KB-3-1 cytotox inconclusive, MCF10A rerep inconclusive
COCc1c(C(=O)N2CCc3ccccc32)oc2ccccc12	MCF10A rerep inconclusive
